Data on three compounds can be found in PubChem BioAssay (EPA / NIEHS).

Read-out in experiment [1]: Macrophage colony-stimulating factor (MCSF), CSF1 (gene 1435)
Put plainly: BSK_hDFCGF_MCSF: BioMAP Diversity Plus: hDFCGF Assay for Macrophage colony-stimulating factor (MCSF) Biomarker Activity (AID 2283060). The following applies: primary human foreskin fibroblasts; actives raise or lower the signal. The procedure, abridged: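 M-CSF levels read by ELISA at 24 h post-dosing in human skin fibroblasts. Parallel cultures stained with SRB assessed cytotoxicity at the same time point; response fitted in both directions against the DMSO baseline.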

Experiment [2] is described as follows: BSK_hDFCGF_SRB: Viability Assessment in the BioMAP Diversity Plus: hDFCGF Assay (AID 2283061).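 Further: cells exposed to compound for 24 h before the read.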 To be noted: primary human foreskin fibroblasts. Summed up: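 Viability was read as total protein: after 10% TCA fixation, wells were stained with 0.1% sulforhodamine B and read at 560 nm. Primary human foreskin fibroblasts were dosed for 24 h, with bidirectional fitting versus DMSO.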

Read-out in experiment [3]: TIMP metallopeptidase inhibitor 1 (TIMP1), TIMP1 (gene 7076)
Put plainly: BSK_hDFCGF_TIMP1: BioMAP Diversity Plus: hDFCGF Assay for TIMP metallopeptidase inhibitor 1 (TIMP1) Biomarker Activity (AID 2283062). To be noted: primary human foreskin fibroblasts; actives raise or lower the signal. Summed up: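 TIMP-1 measured by ELISA 24 h after chemical dosing of primary human skin fibroblasts, with gain or loss fitted relative to DMSO. Parallel SRB staining (560 nm) monitored overt cytotoxicity.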

Read-out in experiment [4]: Monokine induced gamma interferon (MIG), CXCL9 (gene 4283)
In words: BSK_hDFCGF_MIG: BioMAP Diversity Plus: hDFCGF Assay for Monokine induced gamma interferon (MIG) Biomarker Activity (AID 2283063). The following applies: primary human foreskin fibroblasts; actives raise or lower the signal. The procedure, abridged: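 Human primary foreskin fibroblasts in the hDFCGF system, exposed to test chemical for 24 h; MIG measured by ELISA. Bidirectional curve fitting against DMSO negative control as activity baseline.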

Read-out in experiment [5]: Matrix Metallopeptidase 1 (MMP1), MMP1 (gene 4312)
In words: BSK_hDFCGF_MMP1: BioMAP Diversity Plus: hDFCGF Assay for Matrix Metallopeptidase 1 (MMP1) Biomarker Activity (AID 2283064). The following applies: primary human foreskin fibroblasts; actives raise or lower the signal. Summed up:
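Primary human foreskin fibroblasts exposed to chemicals for 24 h; MMP1 measured by ELISA. Cytotoxicity tracked by SRB staining in parallel cultures; bidirectional fit relative to DMSO.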

Read-out in experiment [6]: Vascular cell adhesion molecule 1 (VCAM1), VCAM1 (gene 7412)
In words: BSK_hDFCGF_VCAM1: BioMAP Diversity Plus: hDFCGF Assay for Vascular cell adhesion molecule 1 (VCAM1) Biomarker Activity (AID 2283065).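 On AC50: VCAM-1 protein level quantified by ELISA after 24 h chemical exposure.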 The following applies: primary human foreskin fibroblasts; actives raise or lower the signal. Summed up: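 ELISA readout of VCAM-1 on human dermal fibroblast primary cultures, 24 h after chemical exposure. Gain or loss of signal fitted in both directions against DMSO baseline.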

Read-out in experiment [7]: Plasminogen activator inhibitor-1 (PAI1), SERPINE1 (gene 5054)
Put plainly: BSK_hDFCGF_PAI1: BioMAP Diversity Plus: hDFCGF Assay for Plasminogen activator inhibitor-1 (PAI1) Biomarker Activity (AID 2283066). The following applies: primary human foreskin fibroblasts; actives raise or lower the signal. The procedure, abridged:
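Primary dermal fibroblasts (human foreskin), hDFCGF system; compound 24 h; PAI-1 by ELISA; bidirectional fit vs DMSO control.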

Read-out in experiment [8]: Intercellular Adhesion Molecule 1 (ICAM1), ICAM1 (gene 3383)
In words: BSK_KF3CT_ICAM1: BioMAP Diversity Plus: KF3CT Assay for Intercellular Adhesion Molecule 1 (ICAM1) Biomarker Activity (AID 2283067). To be noted: primary human keratinocytes with fibroblasts; actives raise or lower the signal. Summed up:
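Cell-surface ICAM-1 was measured by ELISA 24 h after dosing primary human skin keratinocytes co-cultured with fibroblasts. Parallel SRB staining tracked overt cytotoxicity. Gain or loss of signal was fitted relative to DMSO.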

Read-out in experiment [9]: Interferon-gamma inducible Protein 10 (IP10), CXCL10 (gene 3627)
In words: BSK_KF3CT_IP10: BioMAP Diversity Plus: KF3CT Assay for Interferon-gamma inducible Protein 10 (IP10) Biomarker Activity (AID 2283068). To be noted: primary human keratinocytes with fibroblasts; actives raise or lower the signal. The procedure, abridged: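 Human keratinocyte plus foreskin fibroblast primary co-culture exposed to test chemical for 24 h; IP-10 measured by ELISA. Concentration-response fitted bidirectionally against DMSO control as baseline.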

Experiment [10] in a line: BSK_KF3CT_SRB: Viability Assessment in the BioMAP Diversity Plus: KF3CT Assay (AID 2283069).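 Further: total protein by sulforhodamine B staining as a cytotoxicity measure; read 24 h after compound addition.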 The following applies: primary human keratinocytes with fibroblasts. Summed up:
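Human keratinocyte and foreskin fibroblast co-culture exposed to chemical for 24 h. Total protein measured in parallel cultures by 0.1% sulforhodamine B staining after 10% TCA fixation, read at 560 nm; bidirectional fit relative to DMSO.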

Read-out in experiment [11]: Interleukin-1 alpha (IL1a), IL1A (gene 3552)
In words: BSK_KF3CT_IL1a: BioMAP Diversity Plus: KF3CT Assay for Interleukin-1 alpha (IL1a) Biomarker Activity (AID 2283070). To be noted: primary human keratinocytes with fibroblasts; actives raise or lower the signal. The procedure, abridged:
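Primary human keratinocyte plus foreskin fibroblast co-culture, dosed and measured at 24 h in 96-well plates. IL-1a level quantified by ELISA; bidirectional fit relative to DMSO.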

Read-out in experiment [12]: TIMP metallopeptidase inhibitor 2 (TIMP2), TIMP2 (gene 7077)
Put plainly: BSK_KF3CT_TIMP2: BioMAP Diversity Plus: KF3CT Assay for TIMP metallopeptidase inhibitor 2 (TIMP2) Biomarker Activity (AID 2283071). To be noted: primary human keratinocytes with fibroblasts; actives raise or lower the signal. Summed up:
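Cells: human keratinocytes co-cultured with foreskin fibroblasts. Treat with chemical, 24 h. Measure TIMP-2 by ELISA; fit curves bidirectionally vs DMSO baseline.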

Read-out in experiment [13]: C-C motif chemokine 2 (Homo sapiens) (UniProt P13500)
Put plainly: BSK_KF3CT_MCP1: BioMAP Diversity Plus: KF3CT Assay for Monocyte Chemoattractant Protein 1 (MCP1/CCL2) Biomarker Activity (AID 2283073). The following applies: primary human keratinocytes with fibroblasts; actives raise or lower the signal. Summed up: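 ELISA read-out of MCP-1, 24 h post-dose, in primary human skin keratinocytes co-cultured with fibroblasts. Parallel SRB staining monitors cytotoxicity; changes fitted both directions relative to DMSO.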

Read-out in experiment [14]: urokinase plasminogen activator (uPA), PLAU (gene 5328)
In words: BSK_KF3CT_uPA: BioMAP Diversity Plus: KF3CT Assay for urokinase plasminogen activator (uPA) Biomarker Activity (AID 2283075). To be noted: primary human keratinocytes with fibroblasts; actives raise or lower the signal. Summed up: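 Primary human keratinocyte/foreskin fibroblast co-culture exposed to chemical; uPA measured by ELISA at 24 h. Bidirectional fit versus DMSO, with parallel SRB total-protein staining for cytotoxicity.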

Read-out in the next experiment: CD40, CD40 (gene 958)
Put plainly: BSK_LPS_CD40: BioMAP Diversity Plus: LPS Assay for CD40 Biomarker Activity (AID 2283076). To be noted: primary human HUVEC with PBMC; actives raise or lower the signal. Summed up:
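In the LPS system of human endothelial cells with peripheral blood mononuclear cells, CD40 levels were read by ELISA 24 h post-treatment. Signal changes in either direction were fitted against the DMSO baseline, with parallel SRB protein staining.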

Read-out in experiment [15]: E-selectin (Homo sapiens) (UniProt P16581)
In words: BSK_LPS_Eselectin: BioMAP Diversity Plus: LPS Assay for Eselectin Biomarker Activity (AID 2283077). To be noted: primary human HUVEC with PBMC; actives raise or lower the signal. Summed up:
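E-selectin ELISA on LPS-stimulated endothelial cell/PBMC co-cultures, read 24 h post-treatment; gains and losses fitted against DMSO. Parallel SRB staining (0.1% SRB after 10% TCA fixation, 560 nm) flags overt cytotoxicity.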

Read-out in experiment [16]: Interleukin-8 (IL8), CXCL8 (gene 3576)
Put plainly: BSK_LPS_IL8: BioMAP Diversity Plus: LPS Assay for Interleukin-8 (IL8) Biomarker Activity (AID 2283078). The following applies: primary human HUVEC with PBMC; actives raise or lower the signal. Summed up: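 ELISA read-out of IL-8 after 24 h chemical treatment of LPS-activated endothelial/PBMC human primary co-cultures. Changes either up or down relative to DMSO; overt cytotoxicity checked by sulforhodamine B staining in parallel wells.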

Experiment [17] is described as follows: BSK_LPS_SRB: Viability Assessment in the BioMAP Diversity Plus: LPS Assay (AID 2283079).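 Further: total protein by sulforhodamine B absorbance as a cytotoxicity measure; measured one day after compound addition.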 To be noted: primary human HUVEC with PBMC. The procedure, abridged: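 SRB viability endpoint: cells fixed with 10% TCA, stained with 0.1% SRB, read at 560 nm, 24 h post-dose. HUVEC/PBMC co-culture; signal change in either direction scored relative to DMSO.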

Several values for one entry are separate records, joined by “and”; a condition that tells them apart may be missing. Equal values may be shown once. Activity calls are given as the source filed them. How the source made its calls: active means hit-call score of the fitted dose curve at least 0.9, where 1 is the maximum; inactive means score below 0.9.

Chain of E-selectin (Homo sapiens) (P16581 whole entry, looked up): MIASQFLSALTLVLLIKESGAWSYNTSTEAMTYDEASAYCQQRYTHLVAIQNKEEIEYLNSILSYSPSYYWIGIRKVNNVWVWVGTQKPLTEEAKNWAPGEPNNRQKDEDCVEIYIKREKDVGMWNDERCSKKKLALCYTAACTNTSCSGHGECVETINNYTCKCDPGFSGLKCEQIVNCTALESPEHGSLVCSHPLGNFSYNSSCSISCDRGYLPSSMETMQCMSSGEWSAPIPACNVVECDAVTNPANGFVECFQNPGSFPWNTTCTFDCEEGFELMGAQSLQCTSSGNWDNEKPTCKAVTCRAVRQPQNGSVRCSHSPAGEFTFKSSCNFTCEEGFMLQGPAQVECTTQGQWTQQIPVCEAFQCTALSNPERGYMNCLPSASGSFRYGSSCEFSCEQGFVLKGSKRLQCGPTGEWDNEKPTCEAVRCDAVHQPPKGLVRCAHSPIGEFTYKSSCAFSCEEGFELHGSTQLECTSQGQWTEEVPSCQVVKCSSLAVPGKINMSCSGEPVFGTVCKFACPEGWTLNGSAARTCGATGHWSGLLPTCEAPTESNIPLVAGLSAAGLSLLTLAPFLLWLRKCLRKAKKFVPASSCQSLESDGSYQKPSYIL

For the compound `C=CC(=O)OCC(F)(F)C(F)(F)C(F)(F)C(F)(F)COC(=O)C=C`, the concentration at half-maximal activity (AC50) in experiment [1] was 5.29 µM (active) and 5.49 µM (active); in [2], 8.52 µM (active) and 8.25 µM (active); in [3] it was 8.88 µM (active) and 9.2 µM (active); in experiment [4], 3.49 µM (active) and 3.32 µM (active); in [5] it was 17.1 µM (active) and 17.3 µM (active); in experiment [6], 3.41 µM (active) and 3.27 µM (active). Besides, the AC50 was 8.89 µM (active) and 8.86 µM (active) in experiment [7]; 23 µM (active) and 24.1 µM (active) in experiment [8]; 19.3 µM (active) and 20.9 µM (active) in experiment [9]; 41.7 µM (active) and 43.2 µM (active) in experiment [10]; 18.6 µM (active) and 48.2 µM (active) in [11]; 25.7 µM (active) and 33.3 µM (active) in experiment [12]. Also, the concentration at half-maximal activity (AC50) is 10.9 µM (active) and 15.4 µM (active) in [13]; 33.8 µM (active) and 37 µM (active) in [14]; 12.2 µM (active) and 18.5 µM (active) with CD40, CD40 (gene 958); 17.3 µM (active) and 17.6 µM (active) in [15]; 19.2 µM (active) and 16.7 µM (active) in [16]; 45.3 µM (active) and 43.4 µM (active) in experiment [17].
As for `OCC(F)(F)C(F)(F)C(F)(F)F`, the outcome in [1], in experiment [2], in experiment [3], in experiment [4], in [5] and in [6] was inactive. Besides, the result in [7], in [8], in experiment [9], in experiment [10], in [11] and in experiment [12] was inactive. The outcome in [13] was “inactive”; in experiment [14] it was “inactive”; with CD40, CD40 (gene 958) it was “inactive”; in [15] it was “inactive”; in [16], “inactive”; in experiment [17], “inactive”.
Regarding `FC(F)(Br)C(F)(F)C(F)(F)C(F)(F)C(F)(F)C(F)(F)Br`, the outcome in experiment [1], in experiment [2], in experiment [3], in [4], in [5] and in [6] was inactive. Besides, the result in [7], in experiment [8], in [9], in [10], in [11] and in experiment [12] was inactive. Besides, the outcome is “inactive” in [13]; “inactive” in experiment [14]; “inactive” in the experiment with CD40, CD40 (gene 958); “inactive” in [15]; “inactive” in experiment [16]; “inactive” in [17].
